Assay outcomes: PubChem, National Center for Advancing Translational Sciences (NCATS)
Sampled rows, rich in hits. Any-hit rate of the full collection: about 2.5%.
POLI inh – inhibitors of human DNA polymerase iota; Q9UNA4; Pol iota fluorescent replication assay, 10 min; Potency, µM (highest dose often 115 µM), for inactives: top-dose activity, negative = inhibition, usual class: inhibitors; 1% of 390,000 active; further: potency means the concentration at half of the fitted maximal effect
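Fluorescent replication assay read twice, at 0 min and 10 min after adding 50 nM (final) substrate. Enzyme (10 nM) and compounds were first incubated 15 min at room temperature; enzyme-free buffer wells were negative controls.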
POLB inh – inhibitors of human DNA polymerase beta; P06746; Pol beta primer extension/strand displacement, fluorescence kinetic; Potency, µM (titrated, usually from 114 µM), for the others: at the highest dose activity change, negative = inhibition, actives largely listed as inhibitors; 1.3% of 340,000 active; further: potency means the concentration at half of the fitted maximal effect; on the % scale 0 is the no-effect control and ±100 the full control effect
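Pol beta (10 nM) was preincubated with compound for 15 min at room temperature. The reaction was then started with 50 nM substrate and read immediately and after a further 10 min at room temperature.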
Pol kappa inh-1 – DNA polymerase kappa (human) inhibition; Q9UBT6; purified Pol kappa, fluorescent DNA synthesis assay, 10 min; Potency, µM (highest dose often 107 µM), without a hit: at the highest dose activity, negative = inhibition, most hits filed as inhibitors; 0.53% of 400,000 active; AID 588579; further: potency means the concentration at half of the fitted maximal effect; on the % scale 0 is the no-effect control and ±100 the full control effect
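Kinetic fluorescence screen: compound preincubated 15 min RT with 10 nM enzyme; 50 nM substrate (final) initiates; reads at 0/10 min.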
L3MBTL1 block – blocks human L3MBTL1; AlphaScreen L3MBTL1–H3K9me1 peptide binding; 0.66% of 230,000 active; Potency, µM (top dose mostly 57.1 µM), inactives show at the top dose activity, negative = inhibition, actives largely listed as inhibitors; further: potency means the concentration at half of the fitted maximal effect; on the % scale 0 is the no-effect control and ±100 the full control effect; nearly all actives have a fitted effect of over 60% in size
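Displacement of a biotinylated histone H3(1-15) peptide monomethylated at Lys9 (75 nM) from L3MBTL1 (50 nM) was measured by AlphaScreen after a 30 min room-temperature compound incubation; cefsulodin titration served as intraplate control.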
WRN helicase inh – inhibitors of human WRN helicase. WRN helicase unwinding, fluorescent forked duplex, kinetic. Potency, µM (titrated, usually from 114 µM), without a hit: at the top dose activity change, negative = inhibition, actives largely listed as inhibitors. 0.46% of 360,000 active. Q14191; further: potency means the concentration at half of the fitted maximal effect; on the % scale 0 is the no-effect control and ±100 the full control effect; nearly all actives have a fitted effect of over 55% in size
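WRN at 20 nM final preincubated with compound 15 min at room temperature; reaction started with 100 nM fluorophore/quencher forked duplex oligonucleotide and 2 mM ATP final. Unwinding followed kinetically by red fluorescence (ex 525, em 598 nm).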
Pol eta inh-1 – inhibitors of human DNA polymerase eta | recombinant Pol eta, fluorescent DNA replication assay | Potency, µM (highest dose often 114 µM), inactives show at the top dose activity change, negative = inhibition, usual class: inhibitors | 1.2% of 390,000 active; further: potency means the concentration at half of the fitted maximal effect; on the % scale 0 is the no-effect control and ±100 the full control effect
Target sequence (Q9Y253 whole entry, looked up): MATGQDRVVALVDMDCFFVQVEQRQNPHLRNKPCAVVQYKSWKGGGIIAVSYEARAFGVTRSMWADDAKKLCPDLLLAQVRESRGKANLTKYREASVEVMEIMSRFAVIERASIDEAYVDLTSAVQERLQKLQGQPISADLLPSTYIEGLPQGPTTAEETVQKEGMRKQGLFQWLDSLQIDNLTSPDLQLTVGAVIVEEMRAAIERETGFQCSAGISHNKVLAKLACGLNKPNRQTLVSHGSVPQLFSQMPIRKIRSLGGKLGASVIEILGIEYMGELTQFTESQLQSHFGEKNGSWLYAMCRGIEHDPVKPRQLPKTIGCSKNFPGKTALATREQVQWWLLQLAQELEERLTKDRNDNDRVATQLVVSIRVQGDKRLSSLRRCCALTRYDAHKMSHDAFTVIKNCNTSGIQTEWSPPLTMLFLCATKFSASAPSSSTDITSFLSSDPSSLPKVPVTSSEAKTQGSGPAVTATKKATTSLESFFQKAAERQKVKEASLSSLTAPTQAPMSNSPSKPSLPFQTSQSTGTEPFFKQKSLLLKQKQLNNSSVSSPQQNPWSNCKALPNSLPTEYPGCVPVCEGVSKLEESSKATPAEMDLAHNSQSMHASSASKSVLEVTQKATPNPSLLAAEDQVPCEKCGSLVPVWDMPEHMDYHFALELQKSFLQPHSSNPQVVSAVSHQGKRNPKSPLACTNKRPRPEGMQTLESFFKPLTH
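Fluorescent replication assay: 50 nM final substrate added after a 15 min room-temperature compound preincubation with 10 nM enzyme. Signal taken at 0 min and again at 10 min.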
GALK confirm – confirmation of human galactokinase (GALK) inhibitors; shares compounds with Pol eta inh-1; 70% of 150 active; purified GALK, Kinase-Glo ATP depletion luminescence; Potency, µM (series often up to 115 µM), for the others: at the highest dose activity, negative = inhibition, usual class: inhibitors
GALK redox cs – generates H2O2 by redox cycling, flagging GALK artifacts; shares compounds with Pol eta inh-1; Phenol red-HRP H2O2 redox cycling, absorbance 600 nm; Potency, µM (series often up to 115 µM), for the others: top-dose activity change, negative = H2O2 signal, hits mostly inhibitors; 40% of 150 active; AID 2035
HEK293 viability – counter-screen for GALK inhibitors: HEK293 cell cytotoxicity. Potency, µM (series often up to 46.1 µM), for the others: top-dose activity change, negative = cytotoxicity, hits mostly inhibitors. AID 2547. shares compounds with Pol eta inh-1. HEK-293 viability, ATP luminescence (CellTiter-Glo), 24/48 h. 10% of 170 active; further: potency means the concentration at half of the fitted maximal effect; on the % scale 0 is the no-effect control and ±100 the full control effect
Pol kappa inh-2 – confirmation of human DNA polymerase kappa inhibitors | Potency, µM, hits mostly inhibitors | shares compounds with Pol eta inh-1 | 76% of 920 active | purified Pol-kappa, fluorescent strand-displacement substrate | AID 720501; further: potency means the concentration at half of the fitted maximal effect
Pol eta inh-2 – Pol eta (human) inhibition, cherry-pick confirmation. Potency, µM, usual class: inhibitors. Pol eta primer extension, TAMRA/BHQ fluorescence, 10 min. 64% of 2,600 active. shares compounds with Pol eta inh-1. AID 720502; further: potency means the concentration at half of the fitted maximal effect
The depositor's hits bear a star; ? = inconclusive; nt = no result given; [ ] = dose if it differs, or a comment. The call rests on the fitted dose curve; in most records, active means well fitted curve in the direction sought with a large enough effect; inconclusive means small, poorly fitted or top-dose-only effect, or another doubt; inactive means no such curve, though single readings can be large; an effect the other way counts as inactive or inconclusive.

SMILES	POLI inh	POLB inh	Pol kappa inh-1	L3MBTL1 block	WRN helicase inh	Pol eta inh-1	Pol eta inh-2	others
CC(=O)c1ccc(N2CCN(S(=O)(=O)c3ccc(-c4coc(C)n4)cc3)CC2)cc1	?	45µM*	-4%[60.1 µM]	nt	nt	79µM*	?
COc1cccc(/C=N/Nc2nccnc2Cl)c1O	11%	-14%	-6%	?	-9%	-18%	nt
COc1cccc(NC(=O)CN(c2ccc([N+](=O)[O-])cc2)S(=O)(=O)c2ccccc2)c1	10%	-13%	0%	-19%	-13%[57.1 µM]	-16%	nt
CCOc1cc(CNc2ccc3c(c2)CCC3)ccc1O	?	9%	-4%	nt	-4%	5%	nt
COc1ccc(NC(=O)c2c[nH]n3c(=O)cc(C4CCN(C(=O)OC(C)(C)C)CC4)nc23)cc1Cl	23%	-3%	-7%	nt	-5%	89µM*	85*	Pol kappa inh-2=75*
Nc1c(N(C(=O)Nc2ccc(Cl)c(Cl)c2)C2CCCC2)c(=O)[nH]c(=O)n1Cc1ccccc1	18%	0%	-6%	nt	-29%	-4%	nt
COc1ccc(C(=O)/C=C/c2ccsc2)cc1CSCC(=O)O	13µM*	35µM*	-17%	nt	?	20µM*	76*
Cc1ccc(NC(=O)Cn2c(=O)oc3ccccc32)cc1	141%	25%	-16%	8%	7%	-14%	nt
O=C1/C(=C\c2cccc(O)c2)SC(=S)N1Cc1ccccc1	-17%	8%	-9%	0%[2.29 µM]	-8%	-16%	nt
COc1ccc(C(=O)Nc2cccc(OC(=O)c3ccco3)c2)cc1	4%	15%	-28%	nt	-13%	-15%	nt
CC[C@@H](C)CN1C(=O)N[C@@H](c2ccccc2)C(C(C)=O)=C1C	14µM*	nt	?	nt	?	22µM*	76*
Cc1ccc(C2N=C(Nc3nc4ccccc4o3)NC3=C2C(=O)CC(C)(C)C3)cc1 (stereo not given)	8%	nt	11%	nt	nt	nt	nt	HEK293 viability=0%
C=C(c1cccc2ccccc12)P(=O)(O)O	-4%	10%	-26%	?	-4%	-13%	nt
C#Cc1ccc([C@@H]2C=C(C(=O)O)O[C@H](OCC)[C@H]2CCCO)cc1	?	nt	50µM*	nt	-36%[57.1 µM]	7.9µM*	30*	Pol kappa inh-2=4.7*
COc1ccc(C(=O)NCC(=O)OCC(=O)Nc2sccc2C#N)cc1OC	-75%	?	?	-28%	-28%[57.1 µM]	50µM*	?
O=C(CCS(=O)(=O)c1ccccc1)Nc1nncs1	-19%	?	-3%	nt	-1%	-17%	nt
CC1(C)CC(=O)C2=C(C1)NC(Nc1nc3ccccc3o1)=NC2c1cccnc1 (stereo not given)	18%	nt	-21%	nt	nt	nt	nt	HEK293 viability=9%
O=C(O)Cc1ccc(NC(=O)c2ccc(NC(=O)c3ccco3)cc2)cc1	45µM*	?	?	nt	-6%[11.6 µM]	25µM*	43*
Cc1cc(SCc2cccc([N+](=O)[O-])c2)nc(=O)[nH]1	?	?	-23%	nt	-11%	4%	nt
CCOC(=O)c1cc2c(=O)n3cccc(C)c3nc2n(Cc2ccco2)c1=NC(=O)c1cccnc1	?	35µM*	?	-10%[11.4 µM]	?	20µM*	?
COc1ccccc1CN1COc2ccc3c(oc(=O)c4ccccc43)c2C1	?	-1%	3%	nt	nt	-12%	nt
Nc1ccc(NC(=O)c2ccc(C(=O)Nc3ccc(N)cc3)cc2)cc1	4%	?	7%	-1%	-19%	-21%	nt
COc1cc2ccccc2cc1C(=O)NC(=S)Nc1cccc(C(=O)O)c1	?	28µM*	-19%	-22%	?	45µM*	?
Cc1cccc(-n2nc3c(c2NC(=O)CCCl)CSC3)c1	-12%	-2%	-3%	nt	-2%	1%	nt
Cc1ccc(C(=O)NCCc2ccc(F)cc2)s1	103%	28%	-12%	-4%	-3%	-5%	nt
SMILES	POLI inh	POLB inh	Pol kappa inh-1	L3MBTL1 block	WRN helicase inh	Pol eta inh-1	Pol eta inh-2	others
COc1ccc(C)cc1NC(=O)CSc1ncc2c(n1)-c1ccc(Cl)cc1N(Cc1ccccc1)S2(=O)=O	-1%	-20%	-20%	nt	nt	-12%	nt
O=C(c1cccs1)N1CCCC(c2nc3c(nnn3Cc3cccc(Cl)c3)c(=O)[nH]2)C1 (stereo not given)	24%	-8%	4%	nt	-5%	-11%	nt
COC(=O)COc1c(/C=C\c2nc(O)c([N+](=O)[O-])c(=O)[nH]2)cccc1OC	?	12%	-3%	0%	1%	-16%	nt
CC1(C(=O)NCC2CCCCC2)CCN1C(=O)Cc1ccc(-c2ccccc2)cc1 (stereo not given)	nt	nt	nt	nt	-13%	nt	nt
COc1cc(/C=C2/C(=O)NN(c3cccc(C)c3)C2=O)cc([N+](=O)[O-])c1O	?	?	?	?	-10%[11.6 µM]	22µM*	?
O=C(N/N=C/c1cccs1)c1ccc(-n2cccc2)cc1	14%	?	-2%	2%	-5%	1%	nt
Cc1ccc(NC(=O)CCc2nc3sc4c(c3c(=O)[nH]2)CCCC4)c(Br)c1	40µM*	nt	?	-27%	?	25µM*	85*
O=C(NCCCO)c1ccc2nc(-c3ccco3)c(-c3ccco3)nc2c1	10µM*	28µM*	28µM*	28µM*	?	7.9µM*	19*	Pol kappa inh-2=19*
O=C(CSc1nc(=O)n2cc(Cl)ccc2n1)Nc1ccc2c(c1)OCCO2	-19%	nt	-44%	?	?	28µM*	?
